Assay results from PubChem BioAssay (NCATS).
Values joined by “and” are separate entries in the source; they are usually repeats but may differ in a detail not shown here. Equal entries are not always repeated. Values without a mark were called inactive. Records with an inconclusive call do not appear. Entries that show only a call come without a potency. Active and inactive are the calls of the source. Calls follow the shape of the dose curve; as a rule, active = well fitted curve in the direction sought with a large enough effect; inconclusive = small, poorly fitted or top-dose-only effect, or another doubt; inactive = no such curve, though single readings can be large; an effect the other way counts as inactive or inconclusive.

What was measured:
[1] = Primary qHTS for inhibitors of nuclear receptor binding SET domain protein 2 (NSD2) in an RCH-ACV wild type WT cells (2C) (AID 1645877); also: nearly all actives have a fitted effect of over 70% in size; also: potency is read from the fitted curve at half-maximal effect
[2] = target: Glutathione peroxidase 1 (Homo sapiens) (UniProt P07203); assay: Primary qHTS Assay for Inhibitors of Recombinant Selenoprotein Glutathione Peroxidase 1 (GPX1) (AID 1845191); also: nearly all actives have a fitted effect of over 65% in size
How it was run: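 GR-coupled readout: NADPH consumption tracked by fluorescence, ex 340/em 450 nm, at t=0 and after 15 min at RT. Final mix 10 nM GPX1, 1 mM GSH, 0.5 mM CHP, 0.5 mM NADPH, 100 nM GR, 0.01% BSA, following 30 min enzyme–compound preincubation.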

[3] = target: Phospholipid hydroperoxide glutathione peroxidase GPX4 (Homo sapiens) (UniProt P36969); assay: Primary qHTS Assay for Inhibitors of Recombinant Selenoprotein Glutathione Peroxidase 4 (GPX4) (AID 1845192); also: nearly all actives have a fitted effect of over 65% in size
How it was run: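 Steps: GPX4 plus compound, 30 min RT; add GR/GSH/NADPH master mix; start with cumene hydroperoxide; read 340/450 nm fluorescence at 0 and 15 min. Finals were 200 nM GPX4, 1 mM GSH, 0.5 mM CHP, 0.5 mM NADPH, 100 nM GR.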

[4] = target: Luciferin 4-monooxygenase (Photinus pyralis) (UniProt P08659); assay: Primary firefly luciferase (FLuc) qHTS assay for identification of artifact compounds. (AID 1845220); also: nearly all actives have a fitted effect of over 60% in size
How it was run: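 Titrated compounds were incubated 15 min at RT, protected from light, with luciferin and ATP at 10 uM; reaction started with 10 nM FLuc, luminescence imaged at 5 min, and concentration-response fitted by Hill equation.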

[5] = system: Nanoluciferase (engineered Oplophorus gracilirostris luciferase); assay: Primary Nanoluciferase (NLuc) qHTS assay for identification of artifact compounds. (AID 1845222);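 also: NLuc secreted into diluted conditioned medium of S16 cells; series mostly up to about 54 µM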
How it was run: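 qHTS format, against NLuc in S16 cell-conditioned medium. Nano-Glo substrate 1:100 was added after 15 min at room temperature. Luminescence was taken after a further 5 min.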

[6] = Primary redox qHTS assay for identification of artifact compounds. (AID 1845223)
How it was run: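 Redox-cycling detection via DTT (250 uM final) oxidation coupled to Amplex Red (25 uM)/HRP (250 mU/mL) in HBSS. 15 min preincubation plus 30 min after DTT, room temperature. Ex/Em 525/598 nm; 4-parameter Hill fit against DMSO and 10 uM DA3003.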

[7] = Primary fluorescence-based thiol-reactive (MSTI) qHTS assay for identification of artifact compounds. (AID 1845221);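 also: series mostly up to about 54 µM; thiol-reactive compounds lower the probe fluorescence signal; nearly all actives have a fitted effect of over 65% in size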
How it was run: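 A multi-concentration qHTS design tested compounds against 4 uM MSTI, pH 7.4 phosphate-buffered saline. Plates were protected from light for 1 h at room temperature before imaging fluorescence.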

Glutathione peroxidase 1 (Homo sapiens), sequence (P07203 whole entry, looked up): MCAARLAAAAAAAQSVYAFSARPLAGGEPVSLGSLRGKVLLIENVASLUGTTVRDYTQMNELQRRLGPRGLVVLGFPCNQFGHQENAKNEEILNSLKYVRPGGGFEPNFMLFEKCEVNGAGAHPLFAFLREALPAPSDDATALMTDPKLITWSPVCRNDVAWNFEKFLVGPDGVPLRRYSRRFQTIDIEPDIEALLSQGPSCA
Phospholipid hydroperoxide glutathione peroxidase GPX4 (Homo sapiens), sequence (P36969 whole entry, looked up): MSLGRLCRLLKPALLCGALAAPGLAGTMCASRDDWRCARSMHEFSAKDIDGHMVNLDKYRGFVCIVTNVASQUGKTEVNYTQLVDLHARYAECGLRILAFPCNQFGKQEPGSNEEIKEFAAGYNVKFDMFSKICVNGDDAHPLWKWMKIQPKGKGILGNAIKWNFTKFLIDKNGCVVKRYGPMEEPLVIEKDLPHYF

SMILES | Potency [1] | Potency [2] | Potency [3] | Potency [4] | Potency [5] | Potency [6] | Potency [7] | outcome [1] | activity change, negative = thiol reactive [7] | activity, negative = inhibition [5]
COc1cc(C(=O)O)ccc1OC1OC(CO)C(O)C(O)C1O (stereo not given) | inactive | inactive | inactive | inactive | inactive | inactive | – | – | – | –
C/C(=C/CO)CC[C@@H]1[C@@](C)(O)CCC2C(C)(C)CCC[C@]21C (stereo not given in full) | inactive | inactive | inactive | inactive | inactive | inactive | – | – | – | –
C[C@]1(CO)CCC[C@]2(C)C3=C(CCC12)COC3 (stereo not given in full) | inactive | inactive | inactive | inactive | inactive | inactive | – | – | – | –
OC[C@H]1O[C@@H](O[C@H]2[C@H](OCc3ccccc3)O[C@H](CO[C@@H]3OC[C@@H](O)[C@H](O)[C@H]3O)[C@@H](O)[C@@H]2O)[C@H](O)[C@@H](O)[C@@H]1O | inactive | inactive | inactive | inactive | inactive | inactive | – | – | – | –
C=C[C@H]1[C@H](O[C@@H]2O[C@H](CO)[C@@H](O)[C@H](O)[C@H]2O)OC=C(C(=O)OC)[C@H]1C[C@@H]1c2cc(O)c(O)cc2CCN1C(C)=O | inactive | inactive | inactive | inactive | inactive | inactive | – | – | – | –
O=C1N=C(N2CCOCC2)CN1c1ccc(Cl)cc1 | inactive | inactive | inactive | inactive | inactive | inactive | – | – | – | –
CC1=C(COC2OC(CO)C(O)C(O)C2O)C(C(CO)C(=O)O)CC1 (stereo not given) | inactive | inactive | inactive | inactive | inactive | inactive | – | – | – | –
CCN(Cc1cccnc1)C(=O)CN(c1ccc(OC)nc1)S(=O)(=O)c1ccccc1C | inactive | inactive | inactive | – | inactive | inactive | inactive | – | – | –
CC(C)O[C@@H]1O[C@H](CO)[C@@H](O)[C@H](O)[C@H]1O | inactive | inactive | inactive | inactive | inactive | inactive | – | – | – | –
CC1=CC(=O)CC(C)(C)[C@@]1(O)CC[C@@H](C)O[C@@H]1O[C@H](CO)[C@@H](O)[C@H](O)[C@H]1O | inactive | inactive | inactive | inactive | inactive | inactive | – | – | – | –
CC1(C)CCCC2(C)C1C(O)C=C(CO)C2(O)CO (stereo not given) | inactive | inactive | inactive | inactive | inactive | inactive | – | – | – | –
CC(C)(O)CC(CO)NC(=O)CC(O)CC(=O)Cc1ccccc1 (stereo not given) | inactive | inactive | inactive | inactive | inactive | inactive | – | – | – | –
C/C=C/C=C/C(O)=C1\C(O)=C(C)C(=O)[C@@]2(C)OC(=O)[C@@](C)(NC(=O)/C=C/C(=O)O)[C@@H]12 | inactive | inactive | inactive | inactive | inactive | inactive | – | – | – | –
COC(=O)c1ccnc(-c2cc(C(=O)NCCc3ccccc3)ccn2)c1 | inactive | inactive | inactive | inactive | inactive | inactive | – | – | – | –
Nc1ccc(-c2cccc3c(=O)cc(N4CCOCC4)oc23)cc1 | 1.83 µM (active) | inactive | inactive | inactive | inactive | inactive | – | – | – | –
C#CCN(Cc1cc2c(=O)[nH]c(C)nc2cc1Br)c1ccc(C(=O)NCc2cccnc2)cc1 | 0.0023 µM (active) | inactive | inactive | – | inactive | inactive | inactive | – | – | –
C=C1C[C@]23C[C@H]1[C@@H](O)C[C@H]2[C@@]12C=C[C@H](O)[C@@](C)(C(=O)O1)[C@H]2[C@@H]3C(=O)O | inactive | inactive | inactive | inactive | inactive | inactive | – | – | – | –
CC1(C)CCCC2(C)C1CC=C1C(=O)OC(O)C12O (stereo not given) | inactive | inactive | inactive | inactive | inactive | inactive | – | – | – | –
CC(=O)NC1C(OC(C)(C)C2CCC3(C)C=C(C4CCC5C4(C)CC(O)C4OC(C(C)(C)O)CCC45C)CCC3O2)OC(CO)C(O)C1O (stereo not given) | inactive | inactive | inactive | inactive | inactive | inactive | – | – | – | –
C/C=C/c1ccc(O[C@@H]2O[C@H](CO)[C@@H](O)[C@H](O)[C@H]2O)c(OC)c1 | inactive | inactive | inactive | inactive | – | inactive | – | – | – | –
C[C@@H]1O[C@@H](O[C@H]2[C@H](O)[C@@H](C(=O)O)O[C@@H](O[C@H]3CC[C@@]4(C)C(CC[C@]5(C)C4CC=C4C6CC(C)(C)CC[C@]6(C(=O)O)CC[C@]45C)C3(C)C)[C@@H]2O[C@@H]2OC[C@@H](O)[C@H](O)[C@H]2O)[C@H](O)[C@H](O)[C@H]1O (stereo not given in full) | – | inactive | inactive | – | – | – | – | inactive [at 9.23 µM] | 129% [at 11.5 µM] | 0.398% [at 11.6 µM]
O=C(/C=C/c1cccc(S(=O)(=O)Nc2ccccc2)c1)NO | 252 nM (active) and 332 nM (active) | inactive | inactive | inactive | inactive | inactive | – | – | – | –
